Source: PubChem BioAssay (Tox21)
Records with an inconclusive call do not appear. A call without a number means that no potency is given here. Unmarked numbers belong to inactive results. Calls of active or inactive are those of the source. The call rests on the fitted dose curve; in most records, active means well fitted inhibition curve with a large enough effect in the signal ratio in the repeat runs (not every such curve was filed as active); inconclusive means weak or mixed curves, or effect the other way; inactive means flat fitted curve, though single readings scatter; the % refers to the signal ratio.

Assay: cAMP Responsive Elements (CRE) small molecule antagonists, cell-based qHTS assay (AID 1963591)
Conditions: CRE-bla HEK293T, beta-lactamase FRET ratio; series mostly up to 92.4 µM
Method in brief: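 First, CRE-bla HEK293T cells settled 18 h at 37 C. Next, compound and 0.25 uM final NKH477 were applied for 3 h. Last, LiveBLAzer B/G substrate was loaded for 2 h at room temperature.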

Row | Structure (SMILES) | Potency | activity change, negative = inhibition
1 | O=c1cc(-c2ccccc2)oc2ccccc12 | inactive | –
2 | O=C(O)c1cc2ccccc2cc1O | inactive | –
3 | CS(=O)(=O)c1ccc(Cl)cc1 | inactive | –
4 | S=C(NC1CCCCC1)NC1CCCCC1 | inactive | –
5 | N[C@H](Cc1c[nH]c2ccccc12)C(=O)O | inactive | –
6 | C=CC(C)(O)CCC=C(C)C (centres undefined) | inactive | –
7 | O=[N+]([O-])c1ccc2nc[nH]c2c1 | inactive | –
8 | CC(C)(c1cc(Br)c(O)c(Br)c1)c1cc(Br)c(O)c(Br)c1 | inactive | –
9 | BrC1CCC(Br)C(Br)CCC(Br)C(Br)CCC1Br (centres undefined) | inactive | –
10 | COC(=O)Nc1nc2ccc(Sc3ccccc3)cc2[nH]1 | inactive | –
11 | CC(=O)OCc1ccccc1 | inactive | –
12 | OCC(CO)(CO)CO | inactive | –
13 | CN1Cc2c(N)cccc2C(c2ccccc2)C1 (centres undefined) | inactive | –
14 | CCCc1ccc(O)cc1 | inactive | –
15 | Cc1cccnc1 | inactive | –
16 | CCC(C)c1ccccc1O (centres undefined) | inactive | –
17 | CC1=CC[C@@H]2C[C@H]1C2(C)C | – | 3.33% [at 18.9 µM]

Row | Structure (SMILES) | Potency | activity change, negative = inhibition
18 | OC1CCCC1 | inactive | –
19 | NS(=O)(=O)c1ccc(N2CCCCS2(=O)=O)cc1 | inactive | –
20 | N[C@@H](Cc1c[nH]c2ccccc12)C(=O)O | inactive | –
21 | CCCCCCCO | inactive | –
22 | N[C@@H](Cc1c[nH]c2ccc(O)cc12)C(=O)O | inactive | –
23 | CC(COCC(C)OC(=O)c1ccccc1)OC(=O)c1ccccc1 (centres undefined) | inactive | –
24 | O=C(O)/C=C/c1ccccc1 | inactive | –
25 | CCCCCOC(C)=O | inactive | –
26 | CC(=O)OC1CC(C)OC(C)O1 (centres undefined) | inactive | –
27 | COc1ccc(COC(C)=O)cc1 | inactive | –
28 | CCCCCCCCCCCCOCCO | inactive | –
29 | NC[C@H](O)c1ccc(O)c(O)c1 | inactive | –
30 | Cc1ccc(C(C)C)cc1O | inactive | –
31 | Nc1ccc(S(=O)(=O)Nc2ccc(Cl)nn2)cc1 | inactive | –
32 | CC(C)(C)c1cc(Cc2cc(C(C)(C)C)c(O)c(C(C)(C)C)c2)cc(C(C)(C)C)c1O | inactive | –
33 | CCCCOCCOCCOC(=O)CCCCC(=O)OCCOCCOCCCC | inactive | –
34 | O=C(O)Cc1cccc(-c2cc(CCCCCCc3ccc(O[C@H]4O[C@H](CO)[C@@H](O)[C@H](O)[C@@H]4O)c(-c4cccc(CC(=O)O)c4)c3)ccc2O[C@H]2O[C@H](CO)[C@@H](O)[C@H](O)[C@@H]2O)c1 | – | -10.4% [at 0.349 µM]
